From publication PMC10812921, “Transcriptional Coactivator BOB1 (OBF1, OCA-B) Modulates the Specificity of DNA Recognition by the POU-Domain Factors OCT1 and OCT2 in a Monomeric Configuration”

How the values were obtained:
POU1 (OCT1 POU domain) = POU1 (OCT1 POU domain) (human, UniProt P14859 260-458); assay: EMSA-SELEX-seq; no BOB1; 20 mM Tris-HCl pH 7.6, 140 mM NaCl, 10% glycerol, 0.5 mM EDTA, 0.05% Triton X-100, 0.1 mg/mL BSA, 0.1 mg/mL poly(dI-dC), 5 mM DTT, room temperature, 20 min; high values mean tight binding; conditions: protein: recombinant; dsDNA, one strand shown
Outline: (§1)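 After expression in E. coli BL21, tagged POU-domain proteins were purified under denaturing conditions and then renatured. Each binding reaction held 30 ng protein and 300 ng of a PCR-amplified double-stranded random 35-nt library in 20 μL Tris–HCl pH 7.6 binding buffer, with or without 28 ng coactivator protein, for 20 min at RT. Bands holding complexes were cut from native 6% PAGE, eluted and PCR-amplified across four rounds, and the output was Illumina-sequenced. The value given for binding preference is the share, in percent, of sequenced 8-mers fitting a motif pattern.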

POU2 (OCT2 POU domain) = target: T1, POU2 (OCT2 POU domain) (human, UniProt P09086 175-386); assay: as above; conditions: protein: recombinant; dsDNA, one strand shown
T1 sequence: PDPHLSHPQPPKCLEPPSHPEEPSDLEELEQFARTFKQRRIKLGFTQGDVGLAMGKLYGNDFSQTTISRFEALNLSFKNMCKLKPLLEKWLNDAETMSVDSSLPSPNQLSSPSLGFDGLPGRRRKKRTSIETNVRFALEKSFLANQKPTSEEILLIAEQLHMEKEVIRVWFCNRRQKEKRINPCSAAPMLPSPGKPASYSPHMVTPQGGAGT
Outline: as §1

[1] = target: POU1 (OCT1 POU domain);BOB1 (OBF1, OCA-B) (human;human, UniProt P14859;Q16633 260-458;1-256, |); assay: EMSA-SELEX-seq; with BOB1 (ternary complex band); 20 mM Tris-HCl pH 7.6, 140 mM NaCl, 10% glycerol, 0.5 mM EDTA, 0.05% Triton X-100, 0.1 mg/mL BSA, 0.1 mg/mL poly(dI-dC), 5 mM DTT, room temperature, 20 min; high values mean tight binding; conditions: protein: recombinant;recombinant; copies: 1;1; dsDNA, one strand shown
Outline: as §1

[2] = target: T2, POU2 (OCT2 POU domain);BOB1 (OBF1, OCA-B) (human;human, UniProt P09086;Q16633 175-386;1-256, |); assay: as above; conditions: protein: recombinant;recombinant; copies: 1;1; dsDNA, one strand shown
T2 sequence 1: T1 sequence
T2 sequence 2: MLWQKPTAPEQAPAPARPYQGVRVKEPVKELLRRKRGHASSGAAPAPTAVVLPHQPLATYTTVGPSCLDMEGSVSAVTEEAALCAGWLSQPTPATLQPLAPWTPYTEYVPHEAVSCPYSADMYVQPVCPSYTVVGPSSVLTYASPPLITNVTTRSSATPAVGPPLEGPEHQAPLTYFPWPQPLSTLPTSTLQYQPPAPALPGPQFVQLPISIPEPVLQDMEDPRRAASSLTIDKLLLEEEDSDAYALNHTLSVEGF
Outline: as §1

POU1 (OCT1 POU domain), sequence (P14859 260-458): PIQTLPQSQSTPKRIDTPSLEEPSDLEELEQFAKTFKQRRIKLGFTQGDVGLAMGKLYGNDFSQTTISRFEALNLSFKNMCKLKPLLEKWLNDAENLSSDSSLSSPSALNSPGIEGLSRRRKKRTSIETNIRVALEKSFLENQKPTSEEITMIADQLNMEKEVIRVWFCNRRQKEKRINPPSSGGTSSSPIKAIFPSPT

Row | Sequence | binding signal (POU1 (OCT1 POU domain)) | binding signal (POU2 (OCT2 POU domain)) | binding signal [1] | binding signal [2]
1 | ACATCAAC | 0.0172 % of ANNNNAAN 8-mers | 0.0253 % of ANNNNAAN 8-mers | 0.0211 % of ANNNNAAN 8-mers | 0.0281 % of ANNNNAAN 8-mers
2 | ATAGGAAC | 0.0339 % of ANNNNAAN 8-mers | 0.0449 % of ANNNNAAN 8-mers | 0.0375 % of ANNNNAAN 8-mers | 0.0545 % of ANNNNAAN 8-mers
3 | ACGCCAAC |  | 0.0115 % of ANNNNAAN 8-mers | 0.0121 % of ANNNNAAN 8-mers | 
4 | ACCCGAAC | 0.0111 % of ANNNNAAN 8-mers | 0.0109 % of ANNNNAAN 8-mers |  | 0.0132 % of ANNNNAAN 8-mers
5 | ACCTCAAG | 0.0141 % of ANNNNAAN 8-mers | 0.0127 % of ANNNNAAN 8-mers | 0.0156 % of ANNNNAAN 8-mers | 
6 | ACTGCAAC | 0.0114 % of ANNNNAAN 8-mers | 0.0155 % of ANNNNAAN 8-mers | 0.0199 % of ANNNNAAN 8-mers | 
7 | ACCCCAAG |  | 0.0115 % of ANNNNAAN 8-mers | 0.0105 % of ANNNNAAN 8-mers | 
8 | ACCACAAT | 0.0179 % of ANNNNAAN 8-mers | 0.0178 % of ANNNNAAN 8-mers | 0.0199 % of ANNNNAAN 8-mers | 0.0215 % of ANNNNAAN 8-mers
9 | AGCTCAAC |  | 0.0132 % of ANNNNAAN 8-mers | 0.0101 % of ANNNNAAN 8-mers | 0.0231 % of ANNNNAAN 8-mers
10 | ACCGCAAG | 0.0114 % of ANNNNAAN 8-mers | 0.0127 % of ANNNNAAN 8-mers | 0.0176 % of ANNNNAAN 8-mers | 
11 | ACGCCAAG | 0.0145 % of ANNNNAAN 8-mers | 0.0167 % of ANNNNAAN 8-mers |  | 0.014 % of ANNNNAAN 8-mers
12 | ACAGCAAC | 0.0153 % of ANNNNAAN 8-mers | 0.0155 % of ANNNNAAN 8-mers | 0.014 % of ANNNNAAN 8-mers | 
13 | AAAGTAAT | 0.103 % of ANNNNAAN 8-mers | 0.14 % of ANNNNAAN 8-mers | 0.11 % of ANNNNAAN 8-mers | 0.0941 % of ANNNNAAN 8-mers
14 | AGTCCAAG | 0.0236 % of ANNNNAAN 8-mers | 0.0253 % of ANNNNAAN 8-mers | 0.0261 % of ANNNNAAN 8-mers | 0.0215 % of ANNNNAAN 8-mers
15 | AGCCCAAC |  |  | 0.0105 % of ANNNNAAN 8-mers | 0.0124 % of ANNNNAAN 8-mers
16 | ACCCAAAC |  |  | 0.0164 % of ANNNNAAN 8-mers | 0.0107 % of ANNNNAAN 8-mers
17 | ACCGGAAG |  | 0.0127 % of ANNNNAAN 8-mers |  | 0.0124 % of ANNNNAAN 8-mers
18 | AACCCAAG | 0.0111 % of ANNNNAAN 8-mers | 0.015 % of ANNNNAAN 8-mers | 0.0144 % of ANNNNAAN 8-mers | 

Row | Sequence | binding signal (POU1 (OCT1 POU domain)) | binding signal (POU2 (OCT2 POU domain)) | binding signal [1] | binding signal [2]
19 | AGCACAAC | 0.0114 % of ANNNNAAN 8-mers | 0.0132 % of ANNNNAAN 8-mers |  | 0.0124 % of ANNNNAAN 8-mers
20 | ACCGAAAC | 0.0107 % of ANNNNAAN 8-mers | 0.0132 % of ANNNNAAN 8-mers | 0.0125 % of ANNNNAAN 8-mers | 
21 | AGTGGAAG | 0.0324 % of ANNNNAAN 8-mers | 0.0357 % of ANNNNAAN 8-mers | 0.0414 % of ANNNNAAN 8-mers | 0.0405 % of ANNNNAAN 8-mers
22 | ACTCAAAT | 0.0889 % of ANNNNAAN 8-mers | 0.061 % of ANNNNAAN 8-mers | 0.127 % of ANNNNAAN 8-mers | 0.0768 % of ANNNNAAN 8-mers
23 | ATGTTAAG | 0.128 % of ANNNNAAN 8-mers | 0.146 % of ANNNNAAN 8-mers | 0.0835 % of ANNNNAAN 8-mers | 0.0966 % of ANNNNAAN 8-mers
24 | ATCGTAAG | 0.0343 % of ANNNNAAN 8-mers | 0.0449 % of ANNNNAAN 8-mers | 0.0379 % of ANNNNAAN 8-mers | 0.0388 % of ANNNNAAN 8-mers
25 | ACGACAAT | 0.029 % of ANNNNAAN 8-mers | 0.0299 % of ANNNNAAN 8-mers | 0.025 % of ANNNNAAN 8-mers | 0.0297 % of ANNNNAAN 8-mers
26 | ACCGCAAC | 0.0114 % of ANNNNAAN 8-mers |  |  | 0.0157 % of ANNNNAAN 8-mers
27 | ACCACAAG | 0.0114 % of ANNNNAAN 8-mers | 0.0178 % of ANNNNAAN 8-mers | 0.0113 % of ANNNNAAN 8-mers | 
28 | AACCTAAC | 0.013 % of ANNNNAAN 8-mers |  |  | 0.0132 % of ANNNNAAN 8-mers
29 | AAGGAAAG | 0.0576 % of ANNNNAAN 8-mers | 0.0524 % of ANNNNAAN 8-mers | 0.0792 % of ANNNNAAN 8-mers | 0.0644 % of ANNNNAAN 8-mers
30 | ATCCTAAA | 0.0267 % of ANNNNAAN 8-mers | 0.0328 % of ANNNNAAN 8-mers | 0.0285 % of ANNNNAAN 8-mers | 0.0421 % of ANNNNAAN 8-mers
31 | ACACCAAC |  | 0.0127 % of ANNNNAAN 8-mers | 0.0113 % of ANNNNAAN 8-mers | 0.0107 % of ANNNNAAN 8-mers
32 | AACGCAAC | 0.013 % of ANNNNAAN 8-mers | 0.0201 % of ANNNNAAN 8-mers |  | 0.0182 % of ANNNNAAN 8-mers
33 | AGCCGAAT | 0.0313 % of ANNNNAAN 8-mers | 0.0368 % of ANNNNAAN 8-mers | 0.0281 % of ANNNNAAN 8-mers | 0.033 % of ANNNNAAN 8-mers
34 | ACCCTAAC | 0.0107 % of ANNNNAAN 8-mers | 0.0121 % of ANNNNAAN 8-mers |  | 0.0157 % of ANNNNAAN 8-mers
35 | AACGAAAT | 0.0744 % of ANNNNAAN 8-mers | 0.0783 % of ANNNNAAN 8-mers | 0.0675 % of ANNNNAAN 8-mers | 0.0636 % of ANNNNAAN 8-mers
